# Data reported in the supplement of paper PMC10849652.
# About 7,900 targets were measured; listed, in parts, are those with a hit and a random draw of the rest. About 0.6% of all pairs of compound and target were hits. A number with no mark means an inactive call.
# Experiments:
# Assay in all cases: log2 fold change, soluble protein after heating vs DMSO (PISA); higher = thermal stabilisation; K562 cells, 10 uM, 30 min; active = over 0.2 and 3.5 SD of the protein, either way, in both replicates (recomputed)
# saracatinib = compound: CN1CCN(CCOc2cc(OC3CCOCC3)c3c(Nc4c(Cl)ccc5c4OCO5)ncnc3c2)CC1 [saracatinib]
# Summary of the method: (§1)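 K562 cells at 2×10^6 cells/mL were treated for 30 min with 10 μM compound, and aliquots were heated for 3 min over 48°C-58°C before pooling. Extraction used PBS with 0.5% NP-40 at 4°C, and soluble protein was the supernatant after 21,000xg for 90 min, measured by TMTpro 16plex LC-MS/MS with channel sums equalised. Thermal stability values, relative to control samples and from duplicates, are log2 fold changes.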
# sotrastaurin = compound: CN1CCN(c2nc(C3=C(c4c[nH]c5ccccc45)C(=O)NC3=O)c3ccccc3n2)CC1 [sotrastaurin]
# Summary of the method: as §1
# alvocidib = compound: CN1CC[C@H](c2c(O)cc(O)c3c(=O)cc(-c4ccccc4Cl)oc23)[C@H](O)C1 [alvocidib]
# Summary of the method: as §1
# Tubastatin A = compound: CN1CCc2c(c3ccccc3n2Cc2ccc(C(=O)NO)cc2)C1 [Tubastatin A]
# Summary of the method: as §1
# [1] = compound: CNC(=O)C1=CC=CC=C1NC2=NC(=NC=C2Cl)NC3=C(C=C(C=C3)N4CCOCC4)OC
# Summary of the method: as §1
# defactinib = compound: CNC(=O)c1ccc(Nc2ncc(C(F)(F)F)c(NCc3nccnc3N(C)S(C)(=O)=O)n2)cc1 [defactinib]
# Summary of the method: as §1
# rucaparib = compound: CNCc1ccc(-c2[nH]c3cc(F)cc4c3c2CCNC4=O)cc1 [rucaparib]
# Summary of the method: as §1
# [2] = compound: CNc1nc(-c2ccc3c(N)n[nH]c3c2)cc(N2C[C@@H](C(=O)NC3CCCCC3)CC[C@H]2C)n1
# Summary of the method: as §1
# encorafenib = compound: COC(=O)N[C@@H](C)CNc1nccc(-c2cn(C(C)C)nc2-c2cc(Cl)cc(NS(C)(=O)=O)c2F)n1 [encorafenib]
# Summary of the method: as §1
# [3] = compound: COC(=O)[C@H](CCSC)NC(=O)C1=C(C=C(C=C1)NC[C@H](CS)N)C2=CC=CC=C2
# Summary of the method: as §1
# [4] = compound: COC1=CC=C(C=C1)CN2C=CC3=C2C=C(C=C3)C(=O)NO
# Summary of the method: as §1
# filanesib = compound: CON(C)C(=O)N1N=C(c2cc(F)ccc2F)S[C@@]1(CCCN)c1ccccc1 [filanesib]
# Summary of the method: as §1
# zotarolimus = compound: CO[C@H]1C[C@@H]2CC[C@@H](C)[C@@](O)(O2)C(=O)C(=O)N2CCCC[C@H]2C(=O)O[C@H]([C@H](C)C[C@@H]2CC[C@H](n3cnnn3)[C@H](OC)C2)CC(=O)[C@H](C)/C=C(\C)[C@@H](O)[C@@H](OC)C(=O)[C@H](C)C[C@H](C)/C=C/C=C/C=C/1C [zotarolimus]
# Summary of the method: as §1
# idasanutlin = compound: COc1cc(C(=O)O)ccc1NC(=O)[C@@H]1N[C@@H](CC(C)(C)C)[C@](C#N)(c2ccc(Cl)cc2F)[C@H]1c1cccc(Cl)c1F [idasanutlin]
# Summary of the method: as §1
# alisertib = compound: COc1cc(Nc2ncc3c(n2)-c2ccc(Cl)cc2C(c2c(F)cccc2OC)=NC3)ccc1C(=O)O [alisertib]
# Summary of the method: as §1
# [5] = compound: COc1cc2nc(-c3cc(F)ccc3O)nc(N[C@@H]3CNC[C@H]3C(C)(C)O)c2cc1OC
# Summary of the method: as §1
# gefitinib = compound: COc1cc2ncnc(Nc3ccc(F)c(Cl)c3)c2cc1OCCCN1CCOCC1 [gefitinib]
# Summary of the method: as §1
# [6] = compound: COc1cccc2cc(-c3nc([C@H]4CC[C@H](C(=O)O)CC4)n4ncnc(N)c34)[nH]c12
# Summary of the method: as §1
# lapatinib = compound: CS(=O)(=O)CCNCc1ccc(-c2ccc3ncnc(Nc4ccc(OCc5cccc(F)c5)c(Cl)c4)c3c2)o1 [lapatinib]
# Summary of the method: as §1
# pictilisib = compound: CS(=O)(=O)N1CCN(Cc2cc3nc(-c4cccc5[nH]ncc45)nc(N4CCOCC4)c3s2)CC1 [pictilisib]
# Summary of the method: as §1
# UniProt Q07666, sequence (Q07666 whole entry, looked up): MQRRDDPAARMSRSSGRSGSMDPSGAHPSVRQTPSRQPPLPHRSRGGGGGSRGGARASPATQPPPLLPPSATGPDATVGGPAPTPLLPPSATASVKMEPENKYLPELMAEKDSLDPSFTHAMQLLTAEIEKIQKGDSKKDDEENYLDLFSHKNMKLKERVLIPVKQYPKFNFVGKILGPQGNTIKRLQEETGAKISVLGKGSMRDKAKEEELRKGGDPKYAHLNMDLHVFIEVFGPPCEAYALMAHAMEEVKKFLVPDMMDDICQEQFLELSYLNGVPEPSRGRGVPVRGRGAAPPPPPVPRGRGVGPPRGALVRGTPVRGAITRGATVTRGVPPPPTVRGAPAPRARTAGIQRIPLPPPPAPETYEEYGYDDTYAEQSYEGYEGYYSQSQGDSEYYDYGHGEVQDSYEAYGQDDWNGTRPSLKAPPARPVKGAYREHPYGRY
# UniProt Q8IWA4, sequence (Q8IWA4 whole entry, looked up): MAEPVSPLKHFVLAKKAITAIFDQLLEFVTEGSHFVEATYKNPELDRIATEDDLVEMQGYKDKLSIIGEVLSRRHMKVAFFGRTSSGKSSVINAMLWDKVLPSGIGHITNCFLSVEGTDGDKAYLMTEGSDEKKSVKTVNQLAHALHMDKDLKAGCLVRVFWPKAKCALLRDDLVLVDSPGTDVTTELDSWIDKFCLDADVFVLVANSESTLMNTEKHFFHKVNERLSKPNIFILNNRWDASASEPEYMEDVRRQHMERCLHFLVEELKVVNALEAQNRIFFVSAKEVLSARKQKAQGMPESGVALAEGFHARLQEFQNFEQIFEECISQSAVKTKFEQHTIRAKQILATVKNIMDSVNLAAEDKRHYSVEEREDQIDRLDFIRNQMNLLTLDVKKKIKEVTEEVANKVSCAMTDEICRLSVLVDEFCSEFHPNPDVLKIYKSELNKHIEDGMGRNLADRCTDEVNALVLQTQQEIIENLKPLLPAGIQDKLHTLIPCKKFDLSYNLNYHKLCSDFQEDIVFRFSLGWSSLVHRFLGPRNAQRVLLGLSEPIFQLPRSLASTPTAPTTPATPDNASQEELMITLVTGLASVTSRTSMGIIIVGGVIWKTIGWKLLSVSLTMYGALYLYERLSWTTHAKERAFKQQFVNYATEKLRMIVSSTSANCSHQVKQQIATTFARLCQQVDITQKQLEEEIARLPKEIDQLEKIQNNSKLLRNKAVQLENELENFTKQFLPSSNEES
# UniProt P49441, sequence (P49441 whole entry, looked up): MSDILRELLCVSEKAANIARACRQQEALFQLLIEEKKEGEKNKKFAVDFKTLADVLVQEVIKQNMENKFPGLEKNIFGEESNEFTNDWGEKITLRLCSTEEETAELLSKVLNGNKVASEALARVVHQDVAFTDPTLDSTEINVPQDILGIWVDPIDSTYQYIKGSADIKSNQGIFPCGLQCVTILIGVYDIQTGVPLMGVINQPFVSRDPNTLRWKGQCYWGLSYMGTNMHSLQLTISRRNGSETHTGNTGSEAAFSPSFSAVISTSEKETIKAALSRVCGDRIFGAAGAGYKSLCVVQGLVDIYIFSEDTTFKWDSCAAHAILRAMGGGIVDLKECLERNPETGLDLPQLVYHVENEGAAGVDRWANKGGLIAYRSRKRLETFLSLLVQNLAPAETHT
# UniProt P52294, sequence (P52294 whole entry, looked up): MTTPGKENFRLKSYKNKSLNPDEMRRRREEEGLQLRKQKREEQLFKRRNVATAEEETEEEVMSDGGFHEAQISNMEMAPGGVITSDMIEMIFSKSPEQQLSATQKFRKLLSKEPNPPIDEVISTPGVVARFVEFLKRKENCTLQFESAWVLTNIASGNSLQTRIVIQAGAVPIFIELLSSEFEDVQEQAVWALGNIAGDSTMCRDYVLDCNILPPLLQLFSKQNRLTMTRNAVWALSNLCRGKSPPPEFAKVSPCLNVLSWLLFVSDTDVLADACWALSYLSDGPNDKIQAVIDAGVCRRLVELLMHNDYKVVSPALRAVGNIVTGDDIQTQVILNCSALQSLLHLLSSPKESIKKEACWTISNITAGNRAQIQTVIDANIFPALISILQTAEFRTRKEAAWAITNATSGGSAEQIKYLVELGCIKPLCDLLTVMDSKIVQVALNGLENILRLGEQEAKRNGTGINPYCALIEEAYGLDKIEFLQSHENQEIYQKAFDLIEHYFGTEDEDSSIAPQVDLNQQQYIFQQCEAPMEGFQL
# UniProt Q14739, sequence (Q14739 whole entry, looked up): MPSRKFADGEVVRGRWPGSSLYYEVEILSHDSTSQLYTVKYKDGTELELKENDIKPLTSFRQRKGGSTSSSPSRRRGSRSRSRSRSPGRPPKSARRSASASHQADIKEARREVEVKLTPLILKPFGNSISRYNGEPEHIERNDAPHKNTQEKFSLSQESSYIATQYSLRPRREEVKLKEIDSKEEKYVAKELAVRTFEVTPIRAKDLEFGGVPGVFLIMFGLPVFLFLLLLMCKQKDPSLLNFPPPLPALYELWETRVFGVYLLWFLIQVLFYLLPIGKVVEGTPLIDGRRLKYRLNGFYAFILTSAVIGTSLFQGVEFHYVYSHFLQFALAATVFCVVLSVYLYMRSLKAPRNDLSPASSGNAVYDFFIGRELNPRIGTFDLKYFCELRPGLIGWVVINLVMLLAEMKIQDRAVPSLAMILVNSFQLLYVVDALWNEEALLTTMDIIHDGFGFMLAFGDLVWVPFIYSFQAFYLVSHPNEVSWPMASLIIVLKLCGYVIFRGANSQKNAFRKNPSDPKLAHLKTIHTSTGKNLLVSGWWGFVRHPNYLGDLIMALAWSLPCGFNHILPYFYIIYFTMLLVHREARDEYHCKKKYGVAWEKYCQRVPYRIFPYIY
# UniProt Q96QZ7, sequence (Q96QZ7 whole entry, looked up): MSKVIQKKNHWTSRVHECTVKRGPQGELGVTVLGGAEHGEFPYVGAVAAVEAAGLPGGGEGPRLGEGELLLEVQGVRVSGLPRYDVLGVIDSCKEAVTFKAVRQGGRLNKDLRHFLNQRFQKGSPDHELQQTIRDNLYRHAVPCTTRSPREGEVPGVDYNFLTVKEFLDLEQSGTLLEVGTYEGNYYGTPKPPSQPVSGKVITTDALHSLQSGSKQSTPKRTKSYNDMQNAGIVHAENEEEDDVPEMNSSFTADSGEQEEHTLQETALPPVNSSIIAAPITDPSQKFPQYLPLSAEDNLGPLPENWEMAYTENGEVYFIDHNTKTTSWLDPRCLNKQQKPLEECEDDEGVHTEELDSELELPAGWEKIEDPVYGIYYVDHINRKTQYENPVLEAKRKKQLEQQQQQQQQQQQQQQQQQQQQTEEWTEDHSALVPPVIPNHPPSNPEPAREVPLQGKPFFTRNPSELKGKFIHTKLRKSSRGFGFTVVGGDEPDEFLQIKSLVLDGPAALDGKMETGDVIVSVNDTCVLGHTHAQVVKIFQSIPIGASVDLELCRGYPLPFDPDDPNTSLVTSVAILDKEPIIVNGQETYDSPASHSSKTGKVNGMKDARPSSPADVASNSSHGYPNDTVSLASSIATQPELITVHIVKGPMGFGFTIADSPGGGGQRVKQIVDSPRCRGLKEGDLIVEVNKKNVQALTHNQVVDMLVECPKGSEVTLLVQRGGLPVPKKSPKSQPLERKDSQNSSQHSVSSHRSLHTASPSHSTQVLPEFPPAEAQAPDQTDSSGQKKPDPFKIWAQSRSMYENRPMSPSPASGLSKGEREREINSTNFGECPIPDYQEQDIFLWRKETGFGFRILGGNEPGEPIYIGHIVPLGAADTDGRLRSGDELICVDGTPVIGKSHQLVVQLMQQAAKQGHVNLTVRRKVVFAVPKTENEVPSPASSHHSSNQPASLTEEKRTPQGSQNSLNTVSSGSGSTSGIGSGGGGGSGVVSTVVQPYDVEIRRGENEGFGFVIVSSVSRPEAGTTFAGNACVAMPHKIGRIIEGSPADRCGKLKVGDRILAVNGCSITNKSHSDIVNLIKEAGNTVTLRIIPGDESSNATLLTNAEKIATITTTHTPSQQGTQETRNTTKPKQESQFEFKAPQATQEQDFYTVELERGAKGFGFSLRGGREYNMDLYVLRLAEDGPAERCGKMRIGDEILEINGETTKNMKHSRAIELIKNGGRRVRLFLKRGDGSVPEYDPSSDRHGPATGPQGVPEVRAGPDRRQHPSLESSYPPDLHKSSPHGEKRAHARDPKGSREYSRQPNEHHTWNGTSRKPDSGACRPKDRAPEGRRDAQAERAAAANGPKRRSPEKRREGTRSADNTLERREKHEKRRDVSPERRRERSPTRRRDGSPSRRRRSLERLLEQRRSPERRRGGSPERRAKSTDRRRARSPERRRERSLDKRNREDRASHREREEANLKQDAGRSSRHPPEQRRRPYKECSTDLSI
# UniProt Q9H3F6, sequence (Q9H3F6 whole entry, looked up): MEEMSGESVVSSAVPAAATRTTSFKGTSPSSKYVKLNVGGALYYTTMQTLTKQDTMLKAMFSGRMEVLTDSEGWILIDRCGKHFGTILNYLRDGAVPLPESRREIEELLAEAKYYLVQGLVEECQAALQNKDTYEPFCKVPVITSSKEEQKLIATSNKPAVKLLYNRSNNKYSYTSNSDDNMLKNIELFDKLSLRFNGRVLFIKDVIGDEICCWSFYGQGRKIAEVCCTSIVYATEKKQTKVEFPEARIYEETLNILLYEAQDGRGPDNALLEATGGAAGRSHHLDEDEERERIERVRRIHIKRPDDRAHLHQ
Target,log2 fold change (saracatinib),log2 fold change (sotrastaurin),log2 fold change (alvocidib),log2 fold change (Tubastatin A),log2 fold change [1],log2 fold change (defactinib),log2 fold change (rucaparib),log2 fold change [2],log2 fold change (encorafenib),log2 fold change [3],log2 fold change [4],log2 fold change (filanesib),log2 fold change (zotarolimus),log2 fold change (idasanutlin),log2 fold change (alisertib),log2 fold change [5],log2 fold change (gefitinib),log2 fold change [6],log2 fold change (lapatinib),log2 fold change (pictilisib)
MED1 (UniProt Q15648),0.001,-0.092,-0.11,-0.025,0.042,-0.005,0.067,-0.045,0.009,0.033,-0.051,0.116,0.042,0.056,-0.056,-0.063,-0.039,0.016,0.114,0.077
LBR (UniProt Q14739),0.008,0.036,-0.032,-0.008,-0.02,-0.022,0.164,0.116,0.058,-0.089,-0.075,-0.065,-0.008,-0.196,-0.019,0.079,0.034,0,-0.081,-0.191
KHDRBS1 (UniProt Q07666),0.025,0.018,0.027,-0.006,0,0.042,0.248 (active),-0.009,-0.009,-0.05,0.06,0.041,-0.012,0.002,0.014,0.129,0.026,0.008,-0.072,-0.072
KDM1A isoform 2 (UniProt O60341),-0.061,-0.139,-0.108,0.127,-0.032,-0.065,0.14,0.021,0.052,-0.032,0.019,0.004,-0.009,-0.03,-0.055,0.07,0.022,-0.036,0.068,-0.008
MDN1 (UniProt Q9NU22),-0.029,-0.035,-0.143,0.033,-0.092,-0.166,-0.067,0.018,0.018,-0.049,0.066,-0.095,-0.002,-0.058,-0.056,-0.031,-0.003,0.022,-0.005,0.001
KDM5D isoform 3 (UniProt Q9BY66),-0.063,0.078,-0.193,-0.451 (active),0.026,-0.357,0.067,-0.078,0.198,-0.05,-0.592 (active),0.073,-0.053,-0.058,-0.044,0.045,-0.021,-0.072,-0.047,0.049
KCTD10 (UniProt Q9H3F6),0.221,-0.002,0.018,0.071,-0.011,0.013,-0.07,0.007,0.015,-0.07,0.086,0.177,-0.095,-0.049,-0.06,0.079,-0.03,-0.105,0.001,-0.039
MAGI1 (UniProt Q96QZ7),-0.013,-0.064,-0.019,-0.017,0.021,-0.007,0.012,0.024,0.059,-0.009,-0.031,0.053,-0.044,0.084,-0.01,0.005,0.042,-0.012,0.01,0.053
KPNA1 (UniProt P52294),-0.014,-0.174,-0.019,0.021,0.006,-0.064,0.151,-0.078,0.197,0,-0.115,0.072,0.065,0.019,0.078,0.083,0.011,-0.042,0.01,0.094
IRF2BPL (UniProt Q9H1B7),0.003,-0.044,-0.079,0.053,0.032,-0.038,0.015,-0.045,-0.06,-0.027,0.283,-0.025,0.029,0.033,0.058,0.015,-0.016,-0.027,-0.015,0.071
MFN1 (UniProt Q8IWA4),-0.029,0.016,-0.076,0.025,-0.019,-0.074,-0.015,0.023,0.038,0,0.042,-0.182,0.06,0.034,0.262,-0.523 (active),0.017,0.03,0.002,0.024
INPP1 (UniProt P49441),0.071,0,-0.011,0.061,0.044,-0.032,-0.029,0.048,0.038,-0.038,-0.086,-0.019,0.048,-0.123,-0.056,0.101,-0.031,0.03,-0.049,-0.116
